# HSF1 inhib: HSF1 inhibition | NIH3T3-HGL HSE-luciferase, MG132-induced, luminescence 8 h; hits give low values | AID 2098 | activity change, negative = inhibition, % at 7.5 µM (by protocol) | 0.77% of 300,000 active;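 active = more than half of replicate wells show activity change below -50%, luminescence cut by over half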;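 also: luciferase reports HSF-1 transcriptional activity via heat shock element; 0% = median of DMSO wells and -100% = zero luminescence signal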
# HSP90 inh: inhibitors of HSP90 luciferase refolding in rabbit reticulocyte lysate | luciferase refolding luminescence, 3 h | inhibition, % at 5.6 µM | 0.91% of 290,000 active | AID 1789;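 active = inhibition above the screen-wide mean plus 3 SD, computed separately per campaign, cut at about 16% in these data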;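 also: 0% = DMSO wells and 100% = 60 µM geldanamycin wells; inhibitors lower the luminescence because luciferase stays unfolded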
# HSF1 activator: increases HSF-1 driven luciferase reporter signal; NIH3T3-HGL HSF-1 luciferase reporter, MG132, 8 h; 100% = twice DMSO control signal; activation, % at 9 µM; 1.7% of 300,000 active; AID 504408;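 active = mean replicate activation of at least 50% with a set share of replicates each reaching 50%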;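 also: 0% = median of the neutral control wells and 100% = twice that signal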
# ARNT-TACC3 inh: disruptors of human ARNT/TACC3 interaction; Q9Y6A5; AlphaScreen His-ARNT PAS-B/GST-TACC3 binding, luminescence; TACC3 fragment carries E629A point mutation; inhibition, % at 9.99 µM; 0.66% of 390,000 active; AID 623870;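 active = mean inhibition of replicates at least 50% and at least half of replicates each reaching 50%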;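 also: 0% = complete ARNT plus TACC3 wells and 100% = ARNT alone without TACC3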
# HIF activator: HIF pathway transcriptional activation. U2OS HRE-luciferase reporter, luminescence; normalized: DMSO 0%, desferrioxamine 100%. 0.32% of 300,000 active. activation, % at 7.5 µM (by protocol);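 active = mean activation of at least 10% of the iron chelator positive control signal, with at least half of replicates also reaching 10%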
# * = called active by the depositor; · = no result given. Hits are enriched below; roughly 3.1% of the tested compounds scored in any of these assays.
SMILES,HSF1 inhib,HSP90 inh,HSF1 activator,ARNT-TACC3 inh,HIF activator
Clc1ccc(COn2nnc3ccccc32)c(Cl)c1,52.6,5.0,85.8*,·,-27.3
O=C(C1=C(O)C(=O)N(CCCn2ccnc2)C1c1ccccc1)c1ccco1 (stereo not given),-1.5,-3.3,1.5,-6.2,-0.3
O=C(Nc1nc(-c2ccccn2)cs1)c1ccc(S(=O)(=O)N2CCCCC2)cc1,-39.7,-2.2,-48.7,·,16.2*
COC(=O)C1=C(C(=O)OC)[C@@H]2N(Cc3ccccc3)c3ccccc3[C@@]23C[C@@H](C(=O)OC)N(C(=O)c2ccc(Br)cc2)C3=N1,-68.3*,7.1,-71.1,-4.4,-0.4
CC(=O)NC(=S)Nc1ccc(NC(=O)COc2ccc(Cl)cc2)cc1,32.1,-1.0,64.4*,-5.6,0.4
O=C(NCCc1ccccc1)C(=O)NCC1OCCCN1S(=O)(=O)c1cc(F)ccc1F (stereo not given),-1.6,16.2*,-1.6,2.2,-0.4
Cc1nc2c(-c3ccc(Cl)cc3)cnn2c2c1CCC2,12.2,-0.1,18.6,-9.8,0.7
CC(C)n1c(-c2ccc(N(C)C)cc2)nc2ccccc21,·,8.6,·,12.2,·
CNc1cc(CSc2ccc(Cl)cc2)nc(C)n1,38.5,-5.9,71.1*,3.4,3.3
CCOC(=O)N1CCN(CCC(=O)Nc2ccc(OC)cc2OC)CC1,-4.7,-2.4,-24.3,2.1,-0.2
Cc1cc(N=NC(=O)c2ccccc2O)c2ccccc2c1O,23.6,-0.7,77.4*,16.8,0.1
CC(C)NC(=O)Nc1ccc2c(c1)C(=O)N([C@@H](C)CO)C[C@H](C)[C@@H](CN(C)CC1CCCCC1)OCCCC[C@H](C)O2,·,·,·,-2.8,·
O=Cc1ccc(OCC(=O)N2CCc3ccccc32)c(Br)c1,·,·,·,-1.7,·
C[C@H](CO)N1C[C@H](C)[C@H](CN(C)C(=O)CCC(F)(F)F)OCCCC[C@H](C)Oc2ccc(NC(=O)NC3CCCCC3)cc2C1=O,·,·,·,-4.0,·
COc1ccc(NCc2nnc(SCC(=O)Nc3cccc(C)c3)o2)cc1,-54.2*,-4.0,-60.8,0.7,2.4
CSc1cccc(NC(=O)c2ccccn2)c1,12.8,-1.0,9.6,·,3.1
Cc1ccc(OCc2ccc(C#N)cc2)c(C(=O)c2cc(C#N)c(=O)n(C3CC3)c2)c1,5.7,-2.2,53.1*,·,-0.4
CCN1[C@@H]2c3ccc(-c4cccc(OC)c4)c(=O)n3C[C@@H]2[C@@H](CO)[C@@H]1C(=O)N(C)C,·,·,·,-6.4,·
Oc1c(CN2CCOCC2)ccc2ccccc12,-0.9,2.6,-3.7,-2.0,0.3
CCOC(=O)NC(=O)CSc1ccccn1,-0.4,2.4,1.4,-8.7,-0.6
CC(C)(C)c1cc(C(=O)N/N=C/c2ccc(-c3ccccc3[N+](=O)[O-])o2)n[nH]1,8.9,12.7,3.5,-9.5,2.3
Cc1nn(-c2ccccc2)c(N)c1C(O)(CSc1nccn1C)C(F)(F)F (stereo not given),-90.8*,-0.9,-90.6,-4.3,0.4
COc1ccc(C(=O)/C=C/c2ccc(OC)c(Cn3nnc4ccccc43)c2)cc1,43.6,-2.6,79.8*,-1.0,0.9
C[C@H](CO)N1C[C@H](C)[C@@H](CN(C)C(=O)CCC(F)(F)F)OCCCC[C@H](C)Oc2ccc(NC(=O)CCCN(C)C)cc2C1=O,·,·,·,24.9*,·
S=c1[nH]nc(-c2ccccn2)n1/N=C/c1cccc(Cl)c1,-5.0,0.1,5.8,61.1*,-1.2
SMILES,HSF1 inhib,HSP90 inh,HSF1 activator,ARNT-TACC3 inh,HIF activator
Nc1ccc(C(=O)N/N=C\c2cc(N=Nc3cccc4ccccc34)ccc2O)cc1,-12.4,-0.1,-5.3,-15.5,13.6*
Cc1cc(C)c(C(=O)COC(=O)c2ccc(NC(=O)CC#N)cc2)cc1C,7.4,3.1,-2.1,-7.1,-0.2
Cn1cc(S(=O)(=O)Nc2ccc3c(c2)OCCO3)cn1,-62.5*,2.8,-67.1,-2.8,-0.6
O=C(CN1C(=O)c2ccccc2S1(=O)=O)Nc1ccccc1,-65.2*,-3.2,-73.6,-0.3,-0.1
CCOC(=O)c1cccc(-c2ccc(C=O)o2)c1,7.6,-1.1,19.4,3.8,0.4
O=C(Nc1cccc(S(=O)(=O)N2CCOCC2)c1)c1ccccn1,-70.5*,3.0,-77.1,1.4,0.3
O=C(CN1CCOCC1)N1CCCCN2[C@H](CO)[C@H](c3ccc(C#Cc4ccccc4F)cc3)[C@@H]2C1,·,·,·,-7.5,·
CCN(CC)CCCNC1=C(Cl)C(=O)c2ccccc2C1=O,1.0,2.9,15.7,14.9*,-6.5
O=C(Cc1ccccc1)Nc1ccc2oc(=O)ccc2c1,-3.9,-4.9,-12.4,38.6,-0.3
Cc1cc(C)cc(NS(=O)(=O)c2ccc(NC(=S)Nc3ccccc3)cc2)c1,9.8,-3.8,13.0,-1.4,0.7
CC(C)NC(=O)N[C@@H]1CC[C@H](CCNC(=O)C2CCC2)O[C@H]1CO,·,·,·,-12.4,·
O=C(C[C@H]1C=C[C@H](NC(=O)c2ccccc2)[C@@H](CO)O1)NCc1ccc(Oc2ccccc2)cc1,·,·,·,-0.8,·
Cc1cccc2nc(CSc3ccc(Cl)cc3)cn12,-4.7,-1.3,-3.6,-0.5,2.2
O=C1CC(c2ccccc2)CC(O)=C1C=Nc1ccc(Cl)cc1 (stereo not given),103.8,1.9,141.4*,-12.5,-0.1
COc1ccc(Cn2c(SC)nc3ccccc32)cc1[N+](=O)[O-],-61.2*,0.4,-69.5,-2.7,-0.1
CC(C)c1[nH]nc2c1C(c1ccco1)C(C#N)=C(N)O2 (stereo not given),16.7,-3.2,55.4*,-4.6,1.2
C[C@@H]1CN([C@@H](C)CO)S(=O)(=O)c2ccc(C#CC(C)(C)O)cc2O[C@@H]1CN(C)C(=O)C1CCCCC1,·,·,·,1.7,·
C[C@@H]1CCCCO[C@H](CN(C)Cc2ccc(C(F)(F)F)cc2)[C@H](C)CN([C@H](C)CO)C(=O)c2cc(NC(=O)Nc3ccccc3)ccc2O1,·,·,·,-13.1,·
COc1ccc2nc(SCc3ccccc3C)nc(C)c2c1,24.3,-0.6,54.9*,2.8,1.3
O=C(/C=C/c1ccc(O)cc1)c1ccccc1,40.2,1.8,83.8*,-2.2,4.1
C[C@@H]1CN([C@H](C)CO)C(=O)Cc2cc(NS(=O)(=O)c3ccccc3)ccc2O[C@@H]1CN(C)CC1CC1,·,·,·,11.7,·
COc1ccc(CNC(=O)CN2C(=O)C(C)N(c3ccc(C)cc3)C2=O)cc1 (stereo not given),16.3,0.5,53.9*,-6.9,0.0
NC(=O)c1ccc(C(F)(F)F)n(Cc2cccc(Cl)c2)c1=O,24.9,2.2,64.4*,1.3,-0.6
N#CC1CCN(C(=O)c2ccc3c(Cl)c4c(nc3c2)CCCC4)CC1,15.4,-4.8,21.2,3.5,2.4
CC(C)CC(=O)NC(NC(=S)Nc1cccc2cccnc12)C(Cl)(Cl)Cl (stereo not given),16.6,2.0,29.9,8.9,-0.7
COc1ccc(S(=O)(=O)Nc2ccc3c(c2)C(=O)N([C@@H](C)CO)C[C@H](C)[C@@H](CN(C)C(=O)C2CCCCC2)OCCCC[C@H](C)O3)cc1,·,·,·,15.2,·
